HT1080NT lethal: kills 2HG-producing HT-1080-NT fibrosarcoma cells; HT-1080-NT fibrosarcoma viability, CellTiter-Glo ATP luminescence, 48 h; Potency, µM (titrated, usually from 46.1 µM), for the others: top-dose activity, negative = less viability, usual class: cytotoxic; hit rate 1.6% among 360,000; AID 686970;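 also: NT is the 2HG producing partner of a matched IDH1 knockdown line; 0% = DMSO-treated cells and -100% = media-only wells without cells; nearly all actives have a fitted effect of over 55% in size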
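HT-1080-NT fibrosarcoma cells (2HG-overproducing), 750 cells/well in RPMI with 5% FBS, dosed after 2 h and incubated 48 h at 37C. CellTiter-Glo luminescence normalized to DMSO and no-cell wells; concentration-response curves fitted and classed.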
KB-V1 MDR tox: kills drug-selected multidrug resistant KB-V1 cells; KB-V1 MDR cells viability, CellTiter-Glo, 72 h; Potency, µM (highest dose often 46.1 µM), usual class: cytotoxic; hit rate 3.4% among 400,000; AID 1347076; also: nearly all actives have a fitted effect of over 60% in size
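Potencies derive from concentration-effect curves fitted to normalized luminescence (CellTiter-Glo) of KB-V1 cells treated for 72 h at 37 degrees C in phenol-red-free DMEM containing 10% FBS.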
HT1080 IDH1KD tx: kills HT-1080 cells with IDH1 knockdown; HT-1080 IDH1 knockdown viability, ATP luminescence, 48 h; Potency, µM (series often up to 46.1 µM), for inactives: top-dose activity, negative = toxicity, most hits filed as cytotoxic; hit rate 2% among 360,000; AID 686971;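 also: 0% = DMSO wells and -100% = cell-free medium wells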
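In this qHTS, HT-1080 cells depleted of IDH1 are exposed for 48 h at 37 °C to compound titrations. Toxicity is scored from CellTiter-Glo luminescence, with DMSO as full viability and medium alone as none.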
TDP1 cell CPT: DT40-hTDP1 cell growth loss with CPT; hit rate 12% among 420,000; chicken DT40 Tdp1-/-;hTDP1 cells + 20 nM CPT, ATP luminescence, 48 h; Potency, µM (highest dose often 46.2 µM), inactives show top-dose activity change, negative = growth inhibition, usual class: inhibitors; also: nearly all actives have a fitted effect of over 55% in size
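Chicken DT40 Tdp1-/- cells complemented with human TDP1, 400 cells/well, exposed to compounds plus 20 nM camptothecin for at least 48 h at 37 C; viability read as ATP content by CellTiter-Glo luminescence.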
KB-3-1 tox: KB-3-1 parental cell cytotoxicity; KB-3-1 viability, CellTiter-Glo ATP luminescence, 72 h; Potency, µM (top dose mostly 46.1 µM), most hits filed as cytotoxic; hit rate 1.4% among 400,000; AID 1347075; also: nearly all actives have a fitted effect of over 60% in size
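Cytotoxicity measured as CellTiter-Glo luminescence after 72 h at 37 C. Compound titrations were pinned onto drug-naive KB-3-1 parental adenocarcinoma cells grown in DMEM with 10% FBS, and normalized data fitted to concentration-response curves.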
DT40 TDP1 no CPT: qHTS for Inhibitors of human tyrosyl-DNA phosphodiesterase 1 (TDP1): qHTS in cells in absence of CPT; hit rate 15% among 420,000; Potency, µM (titrated, usually from 46.2 µM), for inactives: at the top dose activity change, negative = growth inhibition, actives largely listed as inhibitors; DT40 Tdp1-/- hTDP1 cells, no CPT, ATP luminescence, 48 h; also: nearly all actives have a fitted effect of over 55% in size
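Growth of hTDP1-complemented DT40 Tdp1-knockout cells is measured by ATP luminescence after at least 48 hr compound exposure at 37 °C, with DMSO substituting for the 20 nM CPT used in the parallel screen.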
Starred values were filed as active, the others as inactive; [ ] = dose if it differs, or a comment. Sampled rows, rich in hits. Any-hit rate of the full collection: about 19%. Calls follow the shape of the dose curve; as a rule, active = well fitted curve in the direction sought with a large enough effect; inconclusive = small, poorly fitted or top-dose-only effect, or another doubt; inactive = no such curve, though single readings can be large; an effect the other way counts as inactive or inconclusive. Unless noted, % is scaled to controls: 0 for no effect and ±100 for the full control effect; potency is read from the fitted curve at half-maximal effect.

For CN1CCN(C(=O)c2cc(Br)cn2C)CC1 the results were HT1080NT lethal 9%, KB-V1 MDR tox inconclusive, HT1080 IDH1KD tx 21%, TDP1 cell CPT 9%, KB-3-1 tox inactive and DT40 TDP1 no CPT -9%.
`O=C(Nc1ccc(C(F)(F)F)cc1)c1ccccc1` gave HT1080NT lethal 49%, KB-V1 MDR tox inactive, HT1080 IDH1KD tx 7%, TDP1 cell CPT -7%, KB-3-1 tox inactive and DT40 TDP1 no CPT -14%.
Screening O=C(Nc1ccccc1)c1cc(C2CCCCN2C(=O)c2cccs2)on1 (stereo not drawn) returned HT1080NT lethal 0%, KB-V1 MDR tox inactive, HT1080 IDH1KD tx -12%, TDP1 cell CPT inconclusive, KB-3-1 tox inactive and DT40 TDP1 no CPT 18µM*.
Screening COCCn1c(=O)[nH]c2cc(C(=O)N3CCN(c4ccc(OC)cc4)CC3)ccc2c1=O returned HT1080NT lethal 3%, KB-V1 MDR tox inactive, HT1080 IDH1KD tx 7%, TDP1 cell CPT -31%, KB-3-1 tox inactive and DT40 TDP1 no CPT inconclusive.
Fc1ccc(-c2cc(-c3ccccc3)c3c(n2)-c2ccccc2OC3)cc1 was read as KB-V1 MDR tox inconclusive, TDP1 cell CPT inconclusive, KB-3-1 tox inactive and DT40 TDP1 no CPT -25%.
`Cc1ccc(SCc2c(C#N)c3ccccc3n2C)cc1` gave HT1080NT lethal 17%, KB-V1 MDR tox inactive, HT1080 IDH1KD tx 1%, TDP1 cell CPT 21µM*, KB-3-1 tox inactive and DT40 TDP1 no CPT 21µM*.
`COc1cc(C(=O)Nc2ccc(NC(=O)c3ccc(C(C)(C)C)cc3)cc2)cc(OC)c1OC` gave TDP1 cell CPT 2.9µM* and DT40 TDP1 no CPT 3.3µM*.
Screening CN(CC(=O)Nc1cccc(F)c1)C(=O)c1ccc(OCc2ccccc2)cc1 returned HT1080NT lethal -6%, KB-V1 MDR tox inactive, HT1080 IDH1KD tx -10%, TDP1 cell CPT -28%, KB-3-1 tox inactive and DT40 TDP1 no CPT inconclusive.
`COc1ccc(COC(=O)c2cc(S(=O)(=O)N3CCCCC3)ccc2N2CCOCC2)cc1` gave HT1080NT lethal -1%, KB-V1 MDR tox inactive, HT1080 IDH1KD tx 4%, TDP1 cell CPT 18µM*, KB-3-1 tox inactive and DT40 TDP1 no CPT 16µM*.
For CC1=NN(C(N)=S)C(=O)C1N=Nc1ccccc1O (stereo not drawn) the results were HT1080NT lethal -1%, KB-V1 MDR tox inactive, HT1080 IDH1KD tx -3%, TDP1 cell CPT 17%, KB-3-1 tox inactive and DT40 TDP1 no CPT -2%.
For Cc1ncsc1CCOC(=O)C12CC3CC(CC(C3)C1)C2 the results were HT1080NT lethal -7%, KB-V1 MDR tox inactive, HT1080 IDH1KD tx -6%, TDP1 cell CPT -24%, KB-3-1 tox inactive and DT40 TDP1 no CPT -27%.
Screening Cc1sc(NC(=O)CN(Cc2ccccc2)C(=O)C(C)C)c(C(N)=O)c1C returned HT1080NT lethal 9%, KB-V1 MDR tox inconclusive, HT1080 IDH1KD tx 5%, TDP1 cell CPT 1.8µM*, KB-3-1 tox inactive and DT40 TDP1 no CPT 1.2µM*.
`Cc1nnc(N2CCCC(C(=O)NCc3ccc(OC(C)C)cc3)C2)c2nn(-c3ccccc3)c(C)c12` (stereo not drawn) gave HT1080NT lethal inconclusive, KB-V1 MDR tox inactive, HT1080 IDH1KD tx inconclusive, TDP1 cell CPT inconclusive, KB-3-1 tox inactive and DT40 TDP1 no CPT inconclusive.
`CCCNC(=O)C(Cc1cccc(OC)c1)NC(=O)c1ccc(C(C)(C)C)cc1` (stereo not drawn) gave HT1080NT lethal 4%, KB-V1 MDR tox inactive, HT1080 IDH1KD tx -7%, TDP1 cell CPT inconclusive, KB-3-1 tox inactive and DT40 TDP1 no CPT inconclusive.
For CC(=O)c1ccc(N(CC(=O)NCc2ccc3c(c2)OCO3)C(=O)c2csnn2)cc1 the results were HT1080NT lethal -5%, KB-V1 MDR tox inactive, HT1080 IDH1KD tx -6%, TDP1 cell CPT 17%, KB-3-1 tox inactive and DT40 TDP1 no CPT -22%.
Screening C1CCC(n2nnnc2CN2CCCC2)CC1 returned HT1080NT lethal -2%, KB-V1 MDR tox inactive, HT1080 IDH1KD tx 0%, TDP1 cell CPT inconclusive, KB-3-1 tox inactive and DT40 TDP1 no CPT -1%.
`CC(C)(C)c1cc(C(c2cccnc2)N2CCN(CCO)CC2)cc(C(C)(C)C)c1O` (stereo not drawn) gave HT1080NT lethal 6.3µM*, KB-V1 MDR tox inactive, HT1080 IDH1KD tx 5µM*, TDP1 cell CPT 1.5µM*, KB-3-1 tox inactive and DT40 TDP1 no CPT 2.3µM*.
`Cc1ccccc1NC(=O)COc1coc(CN2CCCc3ccccc32)cc1=O` gave HT1080NT lethal -1%, KB-V1 MDR tox inconclusive, HT1080 IDH1KD tx -8%, TDP1 cell CPT 21µM*, KB-3-1 tox inactive and DT40 TDP1 no CPT 15µM*.
Screening CCCN1CNc2c(c(=O)[nH]c(=S)n2CCc2ccccc2C)C1 returned HT1080NT lethal 12%, HT1080 IDH1KD tx 22%, TDP1 cell CPT -29% and DT40 TDP1 no CPT -24%.
O=C1C2CC=CCC2C(=O)N1c1ccc(NCCc2ccccc2)c([N+](=O)[O-])c1 (stereo not drawn) was read as HT1080NT lethal 5%, KB-V1 MDR tox inactive, HT1080 IDH1KD tx -1%, TDP1 cell CPT inconclusive, KB-3-1 tox inactive and DT40 TDP1 no CPT 23µM*.
For Cc1ccccc1-c1noc(-c2ccccc2C(=O)NCC2CCCO2)n1 (stereo not drawn) the results were HT1080NT lethal 2%, KB-V1 MDR tox inactive, HT1080 IDH1KD tx 0%, TDP1 cell CPT inconclusive, KB-3-1 tox inactive and DT40 TDP1 no CPT 18µM*.
CCN(Cc1ccncc1)Cc1c(O)ccc2cc(Br)ccc12 was read as HT1080NT lethal -21%, KB-V1 MDR tox inactive, HT1080 IDH1KD tx inconclusive, TDP1 cell CPT 5%, KB-3-1 tox inactive and DT40 TDP1 no CPT 3%.
`Nc1ncnc2c1ncn2[C@@H]1O[C@H](COP(=O)(O)O)[C@@H](O)[C@H]1O` gave HT1080NT lethal inconclusive, KB-V1 MDR tox inconclusive, HT1080 IDH1KD tx inconclusive, TDP1 cell CPT inconclusive, KB-3-1 tox inactive and DT40 TDP1 no CPT 4%.
For COc1ccc(CNC(=O)C2CCCN(c3nnc(C)c4c(C)n(-c5ccc(C)cc5)nc34)C2)cc1 (stereo not drawn) the results were KB-V1 MDR tox inactive, TDP1 cell CPT 13µM*, KB-3-1 tox inactive and DT40 TDP1 no CPT 21µM*.
CCc1ccc(NC(=O)C(=O)NCC(c2cccnc2)N2CCOCC2)cc1 (stereo not drawn) was read as KB-V1 MDR tox inactive, TDP1 cell CPT inconclusive, KB-3-1 tox inactive and DT40 TDP1 no CPT inconclusive.
`Clc1ccc(OCc2cn3ccccc3n2)c2ncccc12` gave HT1080NT lethal -2%, KB-V1 MDR tox inactive, HT1080 IDH1KD tx -1%, TDP1 cell CPT 15µM*, KB-3-1 tox inactive and DT40 TDP1 no CPT 16µM*.
